# According to PMC7819943, “Rice protein-binding microarrays: a tool to detect cis-acting elements near promoter regions in rice”:
# Over roughly 39,000 sequences, “fluorescence intensity (a.u.)” has its median near 4,300; the highest 2% begin near 39,000. Many of the other results were omitted from the sample, so the highest values are more common in it than they were.
# Biological target: T1, OsSMF1 (Oryza sativa, UniProt Q6ZLB0 1-436)
# T1 sequence: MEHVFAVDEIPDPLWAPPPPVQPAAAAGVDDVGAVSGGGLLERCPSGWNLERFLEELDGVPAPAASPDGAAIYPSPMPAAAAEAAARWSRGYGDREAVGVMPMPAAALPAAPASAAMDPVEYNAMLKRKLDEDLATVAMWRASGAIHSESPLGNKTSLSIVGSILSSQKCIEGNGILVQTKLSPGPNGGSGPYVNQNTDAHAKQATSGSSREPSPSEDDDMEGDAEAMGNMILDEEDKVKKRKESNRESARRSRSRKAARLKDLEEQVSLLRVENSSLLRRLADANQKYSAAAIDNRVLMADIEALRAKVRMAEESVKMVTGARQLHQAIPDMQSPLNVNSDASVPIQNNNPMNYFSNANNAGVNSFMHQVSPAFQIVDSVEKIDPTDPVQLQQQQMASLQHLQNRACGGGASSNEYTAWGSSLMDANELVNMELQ
# Experiment: protein-binding microarray (RPBM); PBS, 2% BSA, 51.3 ng/ul salmon testes DNA, 50 uM zinc acetate, 200 nM TF, 25 C, 1 h; high values mean tight binding
# Details: protein: recombinant; tags: N-terminal polyhistidine and DsRed monomer fusion (pET32a); chain copies: 2; label: CyDye5-dUTP incorporated in the synthesized complementary strand; 3' TTTTT single-stranded linker to array surface; dsDNA, one strand shown
# In short: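 Per-feature fluorescence intensity (arbitrary units), read on an Axon 4000B scanner, is the binding signal. Transcription factors carrying an N-terminal polyhistidine tag and DsRed fusion were expressed in E. coli BL21-CodonPlus and purified on Ni–NTA. A custom Agilent array, made double-stranded by primer extension with Cy5-dUTP and blocked with 2% BSA, was incubated with 200 nM protein in PBS, 2% BSA, salmon testes DNA and 50 µM zinc acetate at 25 °C for 1 h and then washed.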
row,Sequence,binding signal
1,AGAAGGTTGGAATTTAGTAAGTTGCAGTTACAAATTCAAGCGGAGTCACCTAGTGCAG,53200 fluorescence intensity (a.u.)
2,GGGGTGCTTCACAAATCCCCTTGCGTACATGAGGTGTTTTCGGAGTCACCTAGTGCAG,3320 fluorescence intensity (a.u.)
3,TGCGTGTTTGATGATATACACGTGCGTATATGTCTACCGTCGGAGTCACCTAGTGCAG,3880 fluorescence intensity (a.u.)
4,AGGGGCGGAGGGCAGCGATTTTGGTTGGTAGTAGTACGGGCGGAGTCACCTAGTGCAG,3610 fluorescence intensity (a.u.)
5,TGGTGCGCTCGTTAAGCCAGCTCGGTTTATGTTAGATCATCGGAGTCACCTAGTGCAG,3210 fluorescence intensity (a.u.)
6,GAGCTCCGACGAGCACCTCCCTGAAGCGTGGCAGGTCGAGCGGAGTCACCTAGTGCAG,3900 fluorescence intensity (a.u.)
7,CCCTTACACCGCCCTGTGAACAGTCACTGACAATCCTGGCCGGAGTCACCTAGTGCAG,4330 fluorescence intensity (a.u.)
8,ATTTTCGTGTGCAGTATATGTGTTCCCAACCCTGAGAGCCCGGAGTCACCTAGTGCAG,3620 fluorescence intensity (a.u.)
9,TGGATTACTCATAATGATTATGTCATATAGGTGATGTTGCCGGAGTCACCTAGTGCAG,3440 fluorescence intensity (a.u.)
10,TCTTTGGATATAAAGCAACTACAATTTCAAAGGTAACCAACGGAGTCACCTAGTGCAG,3460 fluorescence intensity (a.u.)
11,AACCCGGCGTTGGTGAGCTGTTCCATTGTGTCTATAGGCACGGAGTCACCTAGTGCAG,3210 fluorescence intensity (a.u.)
12,TCGTCGATGTCACCGCCACCACCGTCGTCATCGCTGCCTTCGGAGTCACCTAGTGCAG,3820 fluorescence intensity (a.u.)
13,GTCCCCTGTTGCACTTAGATATTTAACTTTGTTAAGGATTCGGAGTCACCTAGTGCAG,4820 fluorescence intensity (a.u.)
14,CAGACGGATTATGTAATTTGTTTTATTATTAATTAGTCTACGGAGTCACCTAGTGCAG,3890 fluorescence intensity (a.u.)
15,TGGCATTGACGTGGCGCTTACGTGGCATTATATCTTGAAACGGAGTCACCTAGTGCAG,33400 fluorescence intensity (a.u.)
16,ATTAGTATTCCCTCCCATCATTAATATATGACGTTAGTGTCGGAGTCACCTAGTGCAG,4550 fluorescence intensity (a.u.)
17,TCTACTGTGTGTGTGTGTGTGTGTGTTCACTACTGGATAGCGGAGTCACCTAGTGCAG,3160 fluorescence intensity (a.u.)
18,ACACGCCACGCCGCCACCTCCACTTCGTTAACCCTTCTCCCGGAGTCACCTAGTGCAG,5410 fluorescence intensity (a.u.)
19,ATTGATCACTCGGACGTCACCAAACGATCGATAAACTCGTCGGAGTCACCTAGTGCAG,5630 fluorescence intensity (a.u.)
20,TTCTTCTTGGTGGTGGTGGGGCCTGGAAACTATGTGACTTCGGAGTCACCTAGTGCAG,4270 fluorescence intensity (a.u.)
21,ATTGCGCAGGCGCAGCAATATTGAATGGCCCAAATGCTAGCGGAGTCACCTAGTGCAG,23800 fluorescence intensity (a.u.)
22,ACACGGATCGAACCCCTCCTCCCCGCCACGTCACCGATCCCGGAGTCACCTAGTGCAG,38700 fluorescence intensity (a.u.)

row,Sequence,binding signal
1,GGGTCATTTGTCCCTTTCTGGAATGAAGTGCTTTGTAAAACGGAGTCACCTAGTGCAG,33100 fluorescence intensity (a.u.)
2,GTTTGTTGTCGATACAATCACTAGTTGTGTTTGTTAATTTCGGAGTCACCTAGTGCAG,4170 fluorescence intensity (a.u.)
3,TCACCAGCGTCCGGTCAGCCATGGCGCTGAGTGGCCTCTTCGGAGTCACCTAGTGCAG,21000 fluorescence intensity (a.u.)
4,GACTTGTCCATGCATGCATGCATGACTTGTGTTCAGCCACCGGAGTCACCTAGTGCAG,3700 fluorescence intensity (a.u.)
5,TGCTGCCAGAGTCAGTAGGTGCCCTCTTCCACCTGCAGACCGGAGTCACCTAGTGCAG,3270 fluorescence intensity (a.u.)
6,GTTTTGTGATTTGGTACATGTGGTAGCATTCACCAAATGTCGGAGTCACCTAGTGCAG,39600 fluorescence intensity (a.u.)
7,GGAGGAAAATGGCCCTGATCAGCATCAGGGCAAGTACTATCGGAGTCACCTAGTGCAG,3200 fluorescence intensity (a.u.)
8,CTCCAGGAGGGGTGGAGTTGGAGCTGGAGCTGTGACAAACCGGAGTCACCTAGTGCAG,12800 fluorescence intensity (a.u.)
9,TAGAAAGTGCCCAATTAGTATAGGTATAGATAGATAGACTCGGAGTCACCTAGTGCAG,51000 fluorescence intensity (a.u.)
10,GTTACATACTGTGATAGTTTGTTTAATGCTAAATCTAGTACGGAGTCACCTAGTGCAG,43300 fluorescence intensity (a.u.)
11,CATCACACCCACTTGTCCGCACACAAGAAGAGACCAGCTACGGAGTCACCTAGTGCAG,50600 fluorescence intensity (a.u.)
12,TACTCTGCCAATCTAAATTAATGATGTATGATATGGTCTCCGGAGTCACCTAGTGCAG,4340 fluorescence intensity (a.u.)
13,TTGCGACGGCCATCCTCCGCGCGCGTGACACCAACGCCACCGGAGTCACCTAGTGCAG,4880 fluorescence intensity (a.u.)
14,AAAGTCAATATAGGAATACAATTTAGAAGTAACTTAAATTCGGAGTCACCTAGTGCAG,25600 fluorescence intensity (a.u.)
15,TCTGTTAGTGTCATACTGTCATCGACATATAATATTCCCTCGGAGTCACCTAGTGCAG,42500 fluorescence intensity (a.u.)
16,CACATCGTTGCCAATGTTGCCACGTACCAAGGTCATATGGCGGAGTCACCTAGTGCAG,9400 fluorescence intensity (a.u.)
17,AGCTTCGCACTGGGCACGTGTGCCTGTGTGTGGGAGTCAGCGGAGTCACCTAGTGCAG,4070 fluorescence intensity (a.u.)
18,ACTGCCGGTTCAACTGCTCCACGGCTCCACTCCACGCATCCGGAGTCACCTAGTGCAG,43300 fluorescence intensity (a.u.)
19,CGCTTCTCTCCCTGAGCTCGGCCTCGTGTCACTGACGTCGCGGAGTCACCTAGTGCAG,4390 fluorescence intensity (a.u.)
20,AGTCTCTAACTAAACACCATATATCTCTATTAATTACTACCGGAGTCACCTAGTGCAG,16000 fluorescence intensity (a.u.)
21,GCCACACCCACACTGACACACATATACAAGCCAGAGAGATCGGAGTCACCTAGTGCAG,3280 fluorescence intensity (a.u.)
22,TTGTTAATTACCGCGATTGATGTCGAGCTTGCATTTTGATCGGAGTCACCTAGTGCAG,3540 fluorescence intensity (a.u.)
